# Source: PubChem BioAssay (National Center for Advancing Translational Sciences (NCATS))
# An excerpt weighted towards active compounds, which were near 9.2% of everything screened.
# SMN2 splice enh: enhancers of SMN2 splice variant expression; HEK293 SMN2-luciferase splicing reporter, luminescence, 30-36 h; Potency, µM (titrated, usually from 46.1 µM), inactives show top-dose activity change, positive = activation, usual class: activators; 2.8% of 210,000 active; further: % of control where 0% means no effect; nearly all actives have a fitted effect of over 55% in size
#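 HEK293 cells carry an SMN2 […]–luciferase reporter in which exon 7 inclusion puts luciferase in frame. Cells were plated 10-12 h before compound addition, then incubated 30-36 h at 37C. ONE-Glo luminescence was read; sodium butyrate at 4.5 mM final served as control.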
# NPC1 prom act: activators of NPC1 promoter. Huh7 NPC1 promoter luciferase reporter, 24 h. Potency, µM (top dose mostly 9.22 µM), inactives show at the highest dose activation, hits mostly activators. 2.4% of 320,000 active; further: % of control where 0% means no effect; nearly all actives have a fitted effect of over 60% in size
#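 Huh7 reporter cells (NPC1 promoter driving luciferase) are dosed with compound for 24 h at 37 °C, 5% CO2; luciferase detection reagent is then added and luminescence measured after 10 min at ambient temperature.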
# ELG1 repair inh: blocks ELG1-dependent DNA repair in HEK293T cells; HEK293T ELG1-luciferase reporter, luminescence, 16 h; DNA damage induced by 5-fluorouridine; Potency, µM (top dose mostly 46.1 µM), for inactives: at the top dose activity change, negative = inhibition, hits mostly inhibitors; 2.3% of 330,000 active; further: on the % scale 0 is the no-effect control and ±100 the full control effect; nearly all actives have a fitted effect of over 55% in size
#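 Reporter activity after DNA damage by 5-fluorouridine is monitored. Compound-treated cells incubate 16 hr at 37 °C, then ONE-Glo is added for 30 min before luminescence reading.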
# Rab9 promoter act: activators of Rab9 promoter. Huh7 Rab9 promoter-luciferase reporter, luminescence, 24 h. 2.8% of 320,000 active. Potency, µM (doses to about 9.22 µM), for the others: top-dose activation, negative = inhibition, usual class: activators; further: % of control where 0% means no effect; nearly all actives have a fitted effect of over 60% in size
#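 Rab9 promoter-driven luciferase in stably transfected Huh7 cells; 1500 cells/well rested 2 h, exposed to compound in DMSO for 24 h at 37 °C, 5% CO2. Luminescence read 10 min after adding luciferase reagent at ambient temperature.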
# ELG1 genotoxic: inducers of genotoxicity in HEK293T ELG1-luciferase cells | HEK293T ELG1-luciferase reporter, luminescence, 16 h | Potency, µM (doses to about 46 µM), for the others: top-dose activity change, positive = activation, most hits filed as activators | 1.3% of 330,000 active; further: % of control where 0% means no effect; nearly all actives have a fitted effect of over 60% in size
#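 Genotoxicity was scored as increased ELG1-luciferase reporter signal, measured by ONE-Glo luminescence (30 min, room temperature). Compound or vehicle exposure of the HEK293T reporter cells lasted 16 hr at 37°C.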
# FLuc counter: counter-screen for miR-21 project: firefly luciferase inhibitors or activators | purified FLuc, Km substrates, luminescence inhibition | Potency, µM (titrated, usually from 57.5 µM), for the others: at the highest dose activity change, negative = inhibition, hits mostly inhibitors | 6.9% of 360,000 active | AID 588342;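 further: plate controls were vehicle for no effect and reference inhibitor for full effect; nearly all actives have a fitted effect of over 55% in size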
# Target sequence (P08659 whole entry, looked up): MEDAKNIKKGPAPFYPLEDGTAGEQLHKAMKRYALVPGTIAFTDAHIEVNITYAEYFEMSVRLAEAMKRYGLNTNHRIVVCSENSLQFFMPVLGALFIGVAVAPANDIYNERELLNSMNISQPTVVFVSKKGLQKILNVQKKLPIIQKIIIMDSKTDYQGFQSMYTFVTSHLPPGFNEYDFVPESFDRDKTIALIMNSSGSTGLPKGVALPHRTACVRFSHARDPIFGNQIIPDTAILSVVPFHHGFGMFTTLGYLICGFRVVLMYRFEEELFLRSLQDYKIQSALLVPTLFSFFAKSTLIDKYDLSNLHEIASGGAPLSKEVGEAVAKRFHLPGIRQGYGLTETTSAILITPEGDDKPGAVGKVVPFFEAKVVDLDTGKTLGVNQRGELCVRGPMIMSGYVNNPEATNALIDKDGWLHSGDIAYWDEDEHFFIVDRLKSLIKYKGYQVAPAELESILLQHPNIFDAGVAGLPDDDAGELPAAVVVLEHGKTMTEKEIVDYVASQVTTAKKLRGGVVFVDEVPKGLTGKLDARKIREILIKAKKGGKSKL
#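 Biochemical qHTS of compounds, final roughly 60 µM downward over six points, against 10 nM purified firefly luciferase using Km concentrations of substrates (10 uM D-luciferin, 10 uM ATP) in Tris acetate pH 7.5 buffer; luminescence output.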
# * hit, by the source's call; ? = inconclusive; / = not tested or not shown; [ ] = dose if it differs, or a comment. The call rests on the fitted dose curve; in most records, active means well fitted curve in the direction sought with a large enough effect; inconclusive means small, poorly fitted or top-dose-only effect, or another doubt; inactive means no such curve, though single readings can be large; an effect the other way counts as inactive or inconclusive. Potency means the concentration at half of the fitted maximal effect.
SMILES,SMN2 splice enh,NPC1 prom act,ELG1 repair inh,Rab9 promoter act,ELG1 genotoxic,FLuc counter
O=C(c1ccc(-c2ccccc2Cl)o1)N1CCC1,/,?,?,?,?,17µM*
Brc1ccc(-c2noc(C3CCCCC3)n2)cc1,/,?,?,2.8µM*,?,6.7µM*
COC(=O)c1cc(NC(=O)Nc2ccccc2)ccc1Cl,?,0%,?,19%,-3%,15µM*
Clc1cc(Cl)c2nc(N3CCOCC3)sc2c1,?,26%,?,?,?,17µM*
CCOc1ccc(CNC(=O)CCn2nc(C)c3c(C)n(-c4ccccc4)nc3c2=O)cc1,/,/,/,/,/,-1%
CCOC(=O)c1cnn(C(=O)c2ccccc2)c1N,-8%,-1%,1%,4%,1%,19µM*
CCn1c(SCC(=O)Nc2ccc(C(C)=O)cc2)nc2nc3c(cc2c1=O)COC(C)(C)C3,/,19%,?,?,?,-17%
COc1cc(Cl)ccc1OCc1cc(C(=O)N(C)Cc2cccc3cnccc23)no1,/,?,0%,?,-15%,13µM*
Cc1nc2c(Br)c(C)nn2c2c1CCC2,-16%,-6%,4%,4%,2%,3%
CCOc1cccc(-c2nc3ccccc3c(=O)o2)c1,?,/,/,/,/,5.4µM*
COc1ccc(/C=C2\NC(=S)N(CC3CCCO3)C2=O)c(OC)c1 (stereo not given),-18%,3%,17%,?,-1%,15µM*
CCOC(=O)C1CCCN(S(=O)(=O)c2cc(OCC(=O)NC3CCCCC3)c(C)cc2Cl)C1 (stereo not given),-49%,0%,21µM*,-6%,-8%,5%
CCOC(=O)c1c(N)sc(C(N)=O)c1C,12%,10%,7%,1%,3%,-14%
CCOC(=O)c1sc(NC(=O)c2ccco2)nc1C,8%,28%,?,?,?,11µM*
CCN(CC)S(=O)(=O)c1ccc(OC)c(NC(=O)C2CC(=O)N(c3ccc4c(c3)OCCO4)C2)c1 (stereo not given),/,2%,?,11%,-7%,-6%
O=C(CSc1ncccn1)N/N=C/c1ccccc1[N+](=O)[O-],-27%,7%,9%,21%,0%,2%
CC1CCc2nc(NC(=O)CN3CCOCC3)sc2C1 (stereo not given),?,23%,?,?,?,?
COc1ccc(/C(N)=N/OC(=O)c2cccc([N+](=O)[O-])c2)cc1,?,11%,?,13%,?,19µM*
COc1cccc(/C=N/NC(=O)CN2CC(c3ccccc3)CC2=O)c1O (stereo not given),-48%,-8%,-12%,-19%,4%,12µM*
O=C(NC1CC1)c1ccc(-c2nc3ccccc3s2)s1,0.5µM*,0.4µM*,?,0.32µM*,0.26µM*,0.15µM*
O=C(Nc1nc(=O)[nH]s1)c1ccccc1,-5%,0%,-10%,3%,2%,-17%
O=C(/C=C/Nc1ccccc1O)c1ccco1,/,1%,?,?,21µM*,2.4µM*
Cc1cccnc1CCNC(=O)CC1C(=O)NCCN1CC1CCCCC1 (stereo not given),/,-1%,17%,-11%,-1%,-1%
COc1cccc(N2CCN(C(=O)CCCCCNc3nc(=S)[nH]c4ccccc34)CC2)c1,-49%,0%,18µM*,-16%,-15%,-10%
Cc1ccc2nc(-c3cccc(NC(=O)c4ccc5c(c4)OCCO5)c3)oc2c1,-13%,11%,?,5%,12%,9.5µM*
SMILES,SMN2 splice enh,NPC1 prom act,ELG1 repair inh,Rab9 promoter act,ELG1 genotoxic,FLuc counter
COc1ccc(C(=O)O/N=C(\N)c2ccc(Cl)cc2)cc1,/,3.2µM*,?,?,?,2.4µM*
N#CCCn1c(=O)c(-c2ccc(Cl)cc2)nc2cnc(Oc3cccc(Cl)c3)nc21,7%,/,/,/,/,/
O=C(CSc1nnc(NC(=O)c2cccc(F)c2)s1)NCC1CCCO1 (stereo not given),/,15%,?,23%,21%,6µM*
CC(C)(C)n1cnc2cc(NCc3ccc(Br)cc3)ccc21,/,3.5µM*,?,2µM*,?,6.7µM*
COc1ccccc1CC(=O)Nc1cccc(C(=O)Nc2nccs2)c1,/,8%,16µM*,-5%,-5%,?
Nc1nc(-c2ccccc2)nc2sc3c(c12)CCCC3,3.2µM*,2.2µM*,?,1.8µM*,4.1µM*,0.27µM*
COc1ccc(NS(=O)(=O)c2cc(NC(=O)c3ccncc3)ccc2N2CCOCC2)cc1,7.9µM*,-1%,-5%,0%,3%,3%
CCN(CC)CCCN(C(=O)c1ccc(F)cc1)c1nc(-c2ccc(OC)cc2)cs1,/,-4%,-25%,-2%,-2%,6%
Cc1cccc(NC(=O)Nc2ccccn2)c1C,/,?,?,4µM*,13%,9.5µM*
CCCc1noc(-c2ccc(-c3ccccc3)cc2)n1,?,1.6µM*,?,1.6µM*,?,1.5µM*
CCCCC(NC(=O)Cc1c(C)c2cc3c4c(oc3c(C)c2oc1=O)CCCC4)C(=O)O (stereo not given),/,-3%,4%,-1%,-1%,?
Cn1c(=O)[nH]c(=O)c2c1nc(Br)n2CC(O)COc1ccc(Cl)cc1 (stereo not given),-15%,-9%,-17%,-10%,1%,-1%
CN1C(=O)c2cccc3c(S(=O)(=O)Nc4ccccc4F)ccc1c23,/,-8%,?,0%,5.8µM*,0%
C=CCNC(=O)c1ccc2c3n(nc2c1)-c1ccccc1CO3,/,0.45µM*,?,?,?,0.67µM*
COc1cccc(NC(=O)c2cnsn2)c1,-12%,29%,?,15%,?,?
NC(=O)c1ccc(-n2nnnc2SCc2ccccc2)cc1,-18%,-2%,0%,-1%,19%,-2%
Cc1onc(-c2ccccc2Cl)c1-c1nc(-c2ccccn2)no1,-10%,-3%,3%,0%,-4%,-8%
O=C(Nc1ccccc1C(=O)O)c1cccc(S(=O)(=O)N2CCCC2)c1,6%,/,/,/,/,12µM*
COC(=O)c1cccc(-c2noc(-c3ccccc3F)n2)c1,/,?,?,0.28µM*,?,1.7µM*
CCOc1ccc(OCCCCn2cnc3ccccc3c2=O)cc1,-11%,6%,16µM*,-4%,-4%,-10%
